Among the data in PubChem BioAssay are composite z-score and z-score values, retold here.

Calls of active or inactive are those of the source.

Test [1] is described as follows: small molecules captured by biotinylated probe aFSTL3 – biochemical, small-molecule microarray, fluorescence 635/667, stem cell growth factor project, primary screen (AID 1064).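 Note: measures binding of the biotinylated anti-FSTL3 antibody to printed compounds.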 As to conditions: higher = more signal.
Test [2] can be described thus: binders from COS7 lysate, DM2A8 probe, primary screen, torsin A project, cell lysate, small-molecule microarray, fluorescence 635/667 (AID 1065). The settings on record: higher = more signal, COS7 lysate expressing mutant human TOR1A.
Test [3] is described as follows: small molecules captured by biotinylated probe aFGF2 – biochemical, small-molecule microarray, fluorescence 635/667, stem cell growth factor project, primary screen (AID 1067).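 Note: measures binding of biotinylated aFGF2 protein to printed compounds on slides; z-score merges feature fluorescence and signal-to-noise across triplicate slides.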 The settings on record: higher = more signal.
Test [4] in a line: small molecules captured by biotinylated probe aFGF10 – biochemical, small-molecule microarray, fluorescence 635/667, stem cell growth factor project, primary screen (AID 1071).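 Note: score merges 667 nm spot intensity and signal to noise from triplicate slides.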 As to conditions: higher = more signal.
The target of test [5] is Neurogenic locus notch homolog protein 2 (Homo sapiens) (UniProt Q04721). The test can be described thus: small molecules binding Notch2 protein – biochemical, small-molecule microarray, 635 nm fluorescence, stem cell growth factors, primary screen (AID 1073). The settings on record: higher = more signal.
Test [6] concerns the target Pro-neuregulin-1, membrane-bound isoform (Homo sapiens) (UniProt Q02297). The test can be described thus: small molecules binding neuregulin-1 protein – biochemical, small-molecule microarray, fluorescence 635/667, psychiatric disease protein project, primary screen (AID 1075).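 Note: score combines 667 nm spot fluorescence with signal to noise.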 The settings on record: NRG1 binding, 635 nm fluorescence, higher = more signal.
Test [7] has as its system Neuregulin-1 EGF-like domain. The experiment in a line: small molecules binding NRG1 EGF domain – biochemical, small-molecule microarray, 635 nm fluorescence, primary screen (AID 1081).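 Note: binding of the protein to compounds printed on small-molecule microarray slides.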 As to conditions: higher = more signal.
Test [8] in a line: FRG1 expression reporter modulators in myotubes – cell-based, C2C12 myotubes, firefly/Renilla luciferase, luminescence, FRG1 inhibition for FSHD, primary screen (AID 1084). As to conditions: FRG1 promoter luciferase, higher = more signal, called active from +8 up or from −8 down.
A short description of test [9]: small molecules captured by biotinylated probe aFST – biochemical, small-molecule microarray, fluorescence 635/667, stem cell growth factor project, primary screen (AID 1086).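 Note: score merges 667 nm fluorescence with signal-to-noise of each printed compound spot.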 The settings on record: higher = more signal.
Test [10] is described as follows: binders of probe aHhip on microarray, primary screen, stem cell growth factor project, biochemical, small-molecule microarray, fluorescence 635/667 (AID 1087).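 Note: score merges spot fluorescence at 667nm with spot signal to noise ratio.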 As to conditions: higher = more signal.
In test [11] the test system is PRMT1 (protein arginine N-methyltransferase 1). The test can be described thus: small molecules binding arginine methyltransferase PRMT1 – biochemical, small-molecule microarray, 635 nm fluorescence, primary screen (AID 1088).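 Note: binding of Prmt1 protein to compounds spotted on small-molecule microarray slides.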 As to conditions: higher = more signal.
Test [12] in a line: growth effects on S. cerevisiae YJM789 – YJM789 clinical isolate, OD600, 24 h, basal, primary screen (AID 1089).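 Note: growth of clinical yeast isolate S. cerevisiae YJM 789 seeded 1000 cells per well; test concentration not given here.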 As to conditions: higher = more signal, called active from +8 up or from −8 down.
Test [13] is described as follows: S. pombe growth modifiers, basal conditions – strain 972, OD600, 24 h, no modulator, primary screen (AID 1090).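 Note: basal condition with compound alone and no growth modifier present; test concentration not given here.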 As to conditions: S. pombe 972 growth, higher = more signal, called active from +8 up or from −8 down.
A short description of test [14]: budding yeast growth modifiers under rapamycin – strain BY4716, OD600, 96 h, primary screen (AID 1091). Note: test concentration not given here. The settings on record: S. cerevisiae BY4716 + rapamycin, higher = more signal, called active from +8 up or from −8 down.
Test [15] addresses Torsin-1A-interacting protein 2 (Homo sapiens) (UniProt Q8NFQ8). The experiment in a line: small molecules binding lysate-expressed LULL1 – cell lysate, human LULL1 lysate, 635/667 nm fluorescence, primary screen (AID 1092).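 Note: probe is lysate of COS7 cells overexpressing human LULL1; score merges per-feature 667 nm fluorescence with signal-to-noise.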 The settings on record: small-molecule microarray, hLULL1 lysate binding, 635 nm fluorescence; higher = more signal.
The nature of test [16]: optical density change of DRC41 E. coli – strain DRC41, OD650, 24 h, E. coli filamentation project, primary screen (AID 1093).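 Note: MC1000 strain lacking acrAB efflux and sulA so SOS filamentation is blocked; test concentration not given here.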 The settings on record: E. coli DRC41 growth, higher = more signal, called active from +8 up or from −8 down.
Test [17] can be described thus: probe aLefty2 binding to arrayed compounds – biochemical, biotinylated probe, 635/667 nm fluorescence, primary screen (AID 1094).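 Note: score merges spot fluorescence near 667 nm with spot signal-to-noise ratio.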 As to conditions: small-molecule microarray, higher = more signal.
Test [18] concerns Noggin (protein binding on small-molecule microarray). The test can be described thus: small molecules binding Noggin protein – biochemical, 635/667 nm fluorescence, primary screen (AID 1095).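 Note: score merges 667 nm feature fluorescence with signal to noise over triplicate slides.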 As to conditions: 635 nm fluorescence, higher = more signal.
For test [19], the target named is Neurogenic locus notch homolog protein 3 (Homo sapiens) (UniProt Q9UM47). The experiment in a line: small molecules binding NOTCH3 protein – biochemical, 635/667 nm fluorescence, primary screen (AID 1096). The settings on record: small-molecule microarray, 635 nm fluorescence, higher = more signal.
A short description of test [20]: probe aEGFR binding to arrayed compounds – biochemical, biotinylated probe, 635/667 nm fluorescence, primary screen (AID 1097).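 Note: probe is a biotinylated anti-EGFR antibody binding compounds printed on slides; score combines fluorescence near 667 nm and signal to noise of each spot.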 The settings on record: small-molecule microarray, higher = more signal.

Chain of Pro-neuregulin-1, membrane-bound isoform (Homo sapiens) (Q02297 whole entry, looked up, the tested form may be a part, canonical isoform): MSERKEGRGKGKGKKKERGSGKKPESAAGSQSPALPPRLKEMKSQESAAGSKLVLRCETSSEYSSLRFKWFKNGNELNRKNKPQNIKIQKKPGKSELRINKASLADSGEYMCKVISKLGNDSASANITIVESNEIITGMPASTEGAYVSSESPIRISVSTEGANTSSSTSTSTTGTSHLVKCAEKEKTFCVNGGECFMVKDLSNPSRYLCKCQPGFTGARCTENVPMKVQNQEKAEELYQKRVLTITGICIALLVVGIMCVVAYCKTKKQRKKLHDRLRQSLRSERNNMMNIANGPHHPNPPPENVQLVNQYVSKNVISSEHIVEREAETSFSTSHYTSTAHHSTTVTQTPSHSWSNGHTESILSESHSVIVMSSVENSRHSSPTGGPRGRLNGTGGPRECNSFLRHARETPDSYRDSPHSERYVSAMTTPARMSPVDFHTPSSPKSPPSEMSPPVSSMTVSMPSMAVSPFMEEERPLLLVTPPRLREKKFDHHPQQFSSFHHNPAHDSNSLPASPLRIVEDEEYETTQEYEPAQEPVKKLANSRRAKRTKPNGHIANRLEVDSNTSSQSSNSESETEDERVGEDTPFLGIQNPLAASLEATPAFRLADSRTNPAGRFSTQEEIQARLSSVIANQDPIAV
Chain of Neurogenic locus notch homolog protein 2 (Homo sapiens) (Q04721 whole entry, looked up, canonical isoform): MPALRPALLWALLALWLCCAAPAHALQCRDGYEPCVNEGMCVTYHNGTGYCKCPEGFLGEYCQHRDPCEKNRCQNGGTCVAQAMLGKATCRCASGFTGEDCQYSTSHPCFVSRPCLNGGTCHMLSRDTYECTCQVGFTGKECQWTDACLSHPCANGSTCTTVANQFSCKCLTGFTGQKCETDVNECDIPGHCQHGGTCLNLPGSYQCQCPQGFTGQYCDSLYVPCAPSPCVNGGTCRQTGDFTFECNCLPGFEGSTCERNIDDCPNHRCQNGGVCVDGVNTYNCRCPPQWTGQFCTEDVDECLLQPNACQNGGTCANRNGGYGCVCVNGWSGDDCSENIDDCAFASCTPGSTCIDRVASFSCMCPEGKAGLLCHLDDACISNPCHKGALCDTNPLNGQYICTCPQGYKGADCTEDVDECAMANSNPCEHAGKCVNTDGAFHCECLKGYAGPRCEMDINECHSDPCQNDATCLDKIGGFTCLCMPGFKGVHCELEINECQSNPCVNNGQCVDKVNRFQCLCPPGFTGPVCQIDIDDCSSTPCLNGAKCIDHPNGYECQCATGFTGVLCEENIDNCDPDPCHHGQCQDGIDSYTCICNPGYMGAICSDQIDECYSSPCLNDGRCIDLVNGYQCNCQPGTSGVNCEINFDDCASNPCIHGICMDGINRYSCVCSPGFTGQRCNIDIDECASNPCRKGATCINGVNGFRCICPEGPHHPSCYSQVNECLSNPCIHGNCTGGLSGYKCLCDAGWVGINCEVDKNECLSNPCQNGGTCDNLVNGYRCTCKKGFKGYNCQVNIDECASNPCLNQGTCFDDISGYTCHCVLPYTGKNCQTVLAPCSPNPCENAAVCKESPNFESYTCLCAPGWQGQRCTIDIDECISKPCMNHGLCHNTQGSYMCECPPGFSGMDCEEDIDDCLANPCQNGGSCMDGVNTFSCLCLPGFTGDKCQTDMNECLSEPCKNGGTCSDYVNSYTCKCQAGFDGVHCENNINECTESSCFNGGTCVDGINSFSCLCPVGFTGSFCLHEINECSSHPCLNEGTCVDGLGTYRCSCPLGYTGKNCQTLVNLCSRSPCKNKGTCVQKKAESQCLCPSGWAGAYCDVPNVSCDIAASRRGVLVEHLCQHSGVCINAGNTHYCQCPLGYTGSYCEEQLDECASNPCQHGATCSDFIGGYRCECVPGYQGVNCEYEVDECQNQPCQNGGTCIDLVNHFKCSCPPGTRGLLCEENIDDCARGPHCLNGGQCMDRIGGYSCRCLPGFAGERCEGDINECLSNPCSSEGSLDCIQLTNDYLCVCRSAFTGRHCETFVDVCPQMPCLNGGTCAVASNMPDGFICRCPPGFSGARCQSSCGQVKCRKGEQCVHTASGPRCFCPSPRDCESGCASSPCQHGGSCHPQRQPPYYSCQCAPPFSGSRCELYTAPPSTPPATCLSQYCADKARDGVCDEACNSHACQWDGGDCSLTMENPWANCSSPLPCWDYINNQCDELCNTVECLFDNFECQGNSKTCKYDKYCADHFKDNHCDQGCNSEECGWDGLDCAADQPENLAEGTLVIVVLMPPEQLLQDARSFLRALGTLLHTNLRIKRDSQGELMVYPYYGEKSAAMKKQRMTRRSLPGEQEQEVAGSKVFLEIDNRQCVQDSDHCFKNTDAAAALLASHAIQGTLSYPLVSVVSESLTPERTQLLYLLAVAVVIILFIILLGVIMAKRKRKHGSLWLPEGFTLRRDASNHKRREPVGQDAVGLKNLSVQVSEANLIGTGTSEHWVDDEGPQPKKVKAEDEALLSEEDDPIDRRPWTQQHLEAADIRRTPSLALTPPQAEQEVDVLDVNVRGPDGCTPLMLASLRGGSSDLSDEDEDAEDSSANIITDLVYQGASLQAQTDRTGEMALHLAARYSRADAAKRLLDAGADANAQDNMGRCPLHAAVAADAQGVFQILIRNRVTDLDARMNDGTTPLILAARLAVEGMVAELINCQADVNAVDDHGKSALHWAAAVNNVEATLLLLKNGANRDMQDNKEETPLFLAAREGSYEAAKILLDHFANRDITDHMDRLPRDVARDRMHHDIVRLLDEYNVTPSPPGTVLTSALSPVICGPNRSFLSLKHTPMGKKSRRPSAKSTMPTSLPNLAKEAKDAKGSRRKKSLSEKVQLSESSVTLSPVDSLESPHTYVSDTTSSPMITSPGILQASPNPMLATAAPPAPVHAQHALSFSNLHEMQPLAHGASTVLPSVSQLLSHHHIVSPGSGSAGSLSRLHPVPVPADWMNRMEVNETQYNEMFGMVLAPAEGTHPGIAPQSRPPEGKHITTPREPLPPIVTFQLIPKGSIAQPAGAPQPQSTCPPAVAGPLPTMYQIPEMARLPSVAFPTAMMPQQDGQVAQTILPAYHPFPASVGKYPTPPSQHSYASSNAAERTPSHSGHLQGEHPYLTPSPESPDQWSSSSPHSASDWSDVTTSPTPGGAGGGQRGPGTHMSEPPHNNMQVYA
Chain of Torsin-1A-interacting protein 2 (Homo sapiens) (Q8NFQ8 whole entry, looked up): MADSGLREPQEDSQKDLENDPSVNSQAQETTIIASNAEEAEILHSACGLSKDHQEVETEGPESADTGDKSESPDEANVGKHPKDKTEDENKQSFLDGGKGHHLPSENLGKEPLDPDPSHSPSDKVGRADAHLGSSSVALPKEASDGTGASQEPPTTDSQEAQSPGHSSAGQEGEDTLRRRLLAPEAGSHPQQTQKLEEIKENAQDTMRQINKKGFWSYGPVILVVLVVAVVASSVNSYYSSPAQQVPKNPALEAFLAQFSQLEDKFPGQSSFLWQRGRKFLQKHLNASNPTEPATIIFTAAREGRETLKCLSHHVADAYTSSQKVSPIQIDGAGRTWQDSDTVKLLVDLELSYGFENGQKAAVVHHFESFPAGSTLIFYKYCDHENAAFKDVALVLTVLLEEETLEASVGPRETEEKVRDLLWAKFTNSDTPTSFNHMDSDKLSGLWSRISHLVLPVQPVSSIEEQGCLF

As for `O=C1OCC=C[C@H]2OC34C=CCN(Cc5ccccc5)C(=O)[C@H]3N(CCO)C(=O)[C@@H]4[C@@H]12` (stereo not given in full), the composite z-score in test [1] is 0.322; in test [2], -0.0397; in test [3] it was -0.149; in test [4], -0.387; in test [5], -0.338; in test [6], 2.05. In addition, the composite z-score was 0.699 in [7]; -0.331 in test [9]; -0.236 in [10]; 0.409 in test [11]; 2.08 in [15]; -0.232 in test [17]. Further, the composite z-score in test [18] is -1.41; in test [19], -0.159; in [20], -0.172. Further, the z-score in [8] was -0.019 (inactive); in test [12], -0.308 (inactive); in test [13], 0.176 (inactive); in test [14] it was -1.17 (inactive); in [16], 2.13 (inactive).
With `CN(C)c1ccc(C(O)C2C=CC3C(=O)NC(=O)C3N2Nc2ccc(Cl)cc2Cl)cc1` (stereo not given), the composite z-score in [1] was 0.649; in test [2], -0.0467; in test [3], 0.021; in [4], 0.294; in [5], 0.879; in test [6], 1.18. Also, the composite z-score in test [7] stood at 1.11; in [9], 1.38; in [10] it was 0.0677; in [11] it was 0.546; in test [15], 2.58; in test [17], 0.31. Further, the composite z-score in [18] was -0.163; in [19] it was 0.809; in [20] it was -0.125. The z-score in [8] is 3.74 (inactive); in test [12], -0.298 (inactive); in test [13], -1.06 (inactive); in test [14], 0.789 (inactive); in [16], -0.617 (inactive).
As for `C=C(COC)/C(=C/C[C@@H](OC(C)=O)c1cccc(OCCO)c1)c1cc(C(=O)OC)ccc1OC`, the composite z-score in [1] was 0.0462; in [2], 0.361; in [3], -0.103; in test [4] it was 0.396; in test [5] it was -0.0821; in test [6], -0.582. For the same compound, the composite z-score amounted to 0.597 in test [7]; 0.105 in test [9]; 0.0274 in [10]; 0.602 in [11]; 0.228 in test [15]; 0.0116 in [17]. The composite z-score in test [18] was 1.56; in test [19], 0.493; in test [20], -0.15. Besides, the z-score is -0.637 (inactive) in test [8]; 0.036 (inactive) in test [12]; -1.11 (inactive) in [13]; -1.03 (inactive) in test [14]; 1.09 (inactive) in test [16].
Regarding `CCOC(=O)C[C@H]1[C@H](OC(=O)c2ccccc2-c2ccccc2)[C@@H](NC(=O)c2ccc(-c3ccccc3)cc2)c2cc(OCCCO)ccc2N1C(=O)Cc1ccc(OC)cc1`, the composite z-score in test [1] was -0.191; in [2] it was -0.0021; in test [3] it was -0.0642; in [4], 0.389; in test [5], 0.212; in test [6], -0.109. Also, the composite z-score was 0.373 in [7]; 0.437 in test [9]; -0.0346 in test [10]; 0.362 in [11]; 0.775 in test [15]; -0.0435 in test [17]. Besides, the values for the composite z-score in test [18], in test [19] and in [20] were 0.19, 0.266 and 0.0651, respectively. Besides, the z-score is 0.524 (inactive) in [8]; -0.39 (inactive) in test [12]; -0.826 (inactive) in test [13]; 0.27 (inactive) in test [14]; -0.857 (inactive) in test [16].
Take `C[N+](C)(C)CCCC[C@@H]1NC(=O)[C@H]2C[C@@H](C(=O)NCc3ccc(F)cc3)[C@@H](c3cccc(OCCO)c3)N2C1=O`: the composite z-score in [1] is 0.466; in test [2] it was 1.02; in test [3] it was -0.149; in test [4], -0.579; in test [5], -0.607; in test [6] it was 0.594. Further, the composite z-score in test [7] was 1.22; in [9] it was 0.231; in test [10], 0.0176; in [11], 1.47; in [15] it was 0.823; in test [17] it was -0.166. The composite z-score in test [18] is 1.62; in test [19] it was 0.716; in [20], -0.118. Also, the z-score in [8] is 0.106 (inactive); in [12], -1.69 (inactive); in test [13], -1.62 (inactive); in test [14], -0.736 (inactive); in test [16], 0.973 (inactive).
